{"source": "PubChem BioAssay", "key": {"[1]": {"test": "hESC survival regulators, cell-based (AID 493140; call rule not given here;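 on all read-outs here: cells exposed to compounds for four days before counting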)", "conditions": "human embryonic stem cell survival screen; stronger effect = higher value"}, "[2]": {"test": "liver-stage malaria parasite growth inhibition, primary screen, cell-based, HepG2, luciferase luminescence, HepG2 viability (AID 624349; in the data active means parasite load remaining mostly below about 12%, no sharp cut-off; inactive means mostly above about 10%;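 on all read-outs here: 100% = mean of DMSO negative control wells on the same plate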)", "conditions": "P. berghei liver stage in HepG2, luciferase luminescence, concentration not given here; parasite load remaining: stronger effect = lower value; viability: measured here: HepG2 viability without parasites"}, "[3]": {"test": "stimulators of nuclear beta-catenin in C2C12, primary screen, imaging, WNT3A-conditioned medium, mouse C2C12, NPC library (AID 1117326; in the data active means nuclear beta-catenin stimulation mostly above about 4.2%, no sharp cut-off; inactive means mostly below about 10%)", "conditions": "stronger effect = higher value"}, "[4]": {"test": "stimulators of insulin release from INS-1E, primary screen, cell-based, 5 mM glucose, NPC library (AID 1117329;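 active means compound raises insulin release from rat beta cells at 5 mM glucose, no numeric limit stated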)", "conditions": "rat INS-1E insulin secretion, at 10 µM, stronger effect = higher value"}, "[5]": {"test": "growth inhibition of GSK3B-pretreated HCT116 cells – cell-based, CellTiter-Glo, 0.2 to 20 µM (AID 1117336;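 active means compounds lowering colon cancer cell viability after pretreatment blocking the GSK3B kinase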)", "conditions": "HCT116 viability after GSK3B inhibitor, at 20 µM, stronger effect = higher value"}, "[6]": {"test": "inhibition of endothelial tube formation, primary screen, imaging, VEGF stimulated, CD31 staining, tube area, NPC library (AID 1117340;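 active means compound that reduces growth-factor-driven endothelial tube area in a mixed cell culture, no cutoff stated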)", "conditions": "VEGF-stimulated ADSC/ECFC co-culture, at 10 µM, stronger effect = higher value"}, "[7]": {"test": "glucagon-like peptide 1 release enhancers, primary assay, NCI-H716 cell line, NPC library (AID 1117341;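 active means compound raises GLP1 secretion from the human gut endocrine cells, with no numeric limit stated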)", "conditions": "NCI-H716 cells, at 10 µM, stronger effect = higher value"}, "[8]": {"test": "HCT116 colon cancer cell growth inhibition, primary screen, CellTiter-Glo luminescence, NPC library (AID 1117342;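 active means compounds that lower survival of HCT116 colon cancer cells in the luminescence readout, no numeric limit stated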)", "conditions": "at 20 µM (top of the series)"}, "[9]": {"test": "CellTiter-Glo luminescent readout of SW480 viability loss, NPC library primary (AID 1117343;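 active means compounds that lower viability of the colon cancer cells in the luminescence readout, with no numeric limit stated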)", "conditions": "CellTiter-Glo luminescence; at 20 µM (top of the series) unless noted"}, "[10]": {"test": "decreased DLD-1 cellular survival, CellTiter-Glo luminescent readout, NPC compound collection, primary HTS (AID 1117346;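 active means compounds that lower survival of DLD-1 colon cancer cells in the luminescence readout, no cutoff given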)", "conditions": "DLD-1 viability, CellTiter-Glo luminescence; at 20 µM (top of the series)"}, "[11]": {"test": "differential killing of epithelial or mesenchymal cells, primary screen, imaging, PC-3E GFP, TEM4-18 mCherry, co-culture (AID 1345086;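 active means compounds killing one labelled cell type while sparing the other, by normalised counts and ratio limits, not self-fluorescent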;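 on all read-outs here: cells exposed to compound for 72 h before imaging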;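 on red/green cell ratio (normalised): normalised mesenchymal count divided by normalised epithelial count so high means epithelial killing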)", "conditions": "imaging cell counts, at 1 µM; for red/green cell ratio (normalised): actives lie on both sides, counts scaled to control wells, 1 = unselective"}, "[12]": {"test": "sensitizers of A549 cells to miR-34 induction, primary screen, imaging, A549 dox-inducible miR-34, nuclei and caspase counts (AID 1347080)", "conditions": "A549 miR-34 inducible, Hoechst nuclei count, 48 h"}, "[13]": {"test": "survival rescue of mitochondrial mutant cells in low glucose, primary screen, MELAS cybrids, Rieske KO mouse fibroblasts, CellTiter-Glo (AID 1508586;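 active means mean z-score across replicates of 1.96 or higher in either the MELAS or the Rieske mutant cell line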;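 further: z relative to plate mean and SD of compound and empty wells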)"}, "[14]": {"target": "NAD(+) hydrolase SARM1 (Homo sapiens) (UniProt Q6SZW1)", "sequence (Q6SZW1 whole entry, looked up)": "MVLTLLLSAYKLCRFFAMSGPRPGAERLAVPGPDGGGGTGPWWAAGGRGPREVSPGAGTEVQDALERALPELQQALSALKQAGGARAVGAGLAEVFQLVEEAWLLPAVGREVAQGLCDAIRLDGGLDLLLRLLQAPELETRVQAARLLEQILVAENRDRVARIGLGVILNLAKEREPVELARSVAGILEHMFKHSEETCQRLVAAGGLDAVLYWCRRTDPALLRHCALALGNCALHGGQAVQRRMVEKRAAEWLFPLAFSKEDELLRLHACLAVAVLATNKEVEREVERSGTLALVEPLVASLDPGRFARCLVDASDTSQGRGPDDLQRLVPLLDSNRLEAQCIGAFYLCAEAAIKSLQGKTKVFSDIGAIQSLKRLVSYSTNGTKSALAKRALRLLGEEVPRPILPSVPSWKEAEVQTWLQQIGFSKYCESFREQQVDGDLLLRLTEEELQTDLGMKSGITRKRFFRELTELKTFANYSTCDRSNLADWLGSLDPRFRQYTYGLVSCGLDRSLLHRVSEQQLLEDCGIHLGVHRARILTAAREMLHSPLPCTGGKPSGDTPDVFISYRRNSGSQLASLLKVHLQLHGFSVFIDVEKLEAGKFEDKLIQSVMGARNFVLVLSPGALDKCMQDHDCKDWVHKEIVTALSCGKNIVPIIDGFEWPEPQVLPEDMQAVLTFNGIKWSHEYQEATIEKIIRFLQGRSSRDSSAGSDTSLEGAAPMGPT", "test": "SARM1 TIR NADase inhibitors, cell lysate, NAD-Glo luminescence (AID 1508614;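 active means compound whose remaining NAD level is above about 45 nM, limit read from the data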)", "conditions": "SAM-TIR HEK293T lysate NADase, at 1 µM, stronger effect = higher value"}, "[15]": {"conditions": "measured here: epithelial PC-3E GFP cell survival"}, "[16]": {"conditions": "measured here: mesenchymal TEM4-18 mCherry cell survival"}, "[17]": {"conditions": "stronger effect = lower value, cell number ratio, induced over uninduced"}, "[18]": {"conditions": "measured here: relative caspase fold change +Dox/-Dox"}, "[19]": {"conditions": "measured here: total cells with miR-34 induction, stronger effect = lower value"}, "[20]": {"conditions": "measured here: total cells without miR-34 induction"}, "[21]": {"conditions": "MELAS cybrid survival, CellTiter-Glo 48 h, stronger effect = higher value"}, "[22]": {"conditions": "Rieske KO mouse fibroblast survival, CellTiter-Glo 72 h"}}, "note": "“And” between values parts separate entries of the source, which are not always exact repeats. Identical values can stand only once. The source made the active and inactive calls.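 How the source made its calls, unless noted: active means compounds whose cell count with miR-34 switched on is under 0.7 times the count with it off; inactive means the rest.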"}
{"smiles": "CNCCCC1c2ccccc2C=Cc2ccccc21", "values": [{"measurement": "survival", "setting": "[1]", "value": "0.667 (inactive)"}, {"measurement": "parasite load remaining", "setting": "[2]", "value": "64.9% (inactive) and 67.7% (inactive)"}, {"measurement": "viability", "setting": "[2]", "value": "77.6% and 100%"}, {"measurement": "nuclear beta-catenin stimulation", "setting": "[3]; at 10 µM", "value": "2% (inactive)"}, {"measurement": "nuclear beta-catenin stimulation", "setting": "[3]; stimulation, at 2 µM", "value": 0.5, "unit": "%"}, {"measurement": "insulin secretion stimulation", "setting": "[4]", "value": "1.7% (inactive)"}, {"measurement": "viability decrease", "setting": "[5]", "value": "-46.9% (inactive)"}, {"measurement": "tube area decrease", "setting": "[6]", "value": "40.6% (active)"}, {"measurement": "GLP1 secretion stimulation", "setting": "[7]", "value": "6.8% (inactive)"}, {"measurement": "inhibition of viability", "setting": "[8]", "value": "39.3% (inactive)"}, {"measurement": "viability decrease (inhibition)", "setting": "[9]", "value": "87.8% (active)"}, {"measurement": "viability decrease (inhibition)", "setting": "[10]", "value": "30.3% (inactive)"}, {"measurement": "red/green cell ratio (normalised)", "setting": "[11]", "value": "1.06 (inactive)"}, {"measurement": "normalised cell number", "setting": "[11]; [15]", "value": 0.98}, {"measurement": "normalised cell number", "setting": "[11]; [16]", "value": 1.04}, {"measurement": "fold change", "setting": "[12]; [17]", "value": "1.12 (inactive) and 0.946 (inactive) and 0.93 (inactive)"}, {"measurement": "fold change", "setting": "[12]; [18]", "value": "1.27 and 1.04 and 5.53"}, {"measurement": "cell count", "setting": "[12]; [19]", "value": "6500 and 6350 and 11800"}, {"measurement": "cell count", "setting": "[12]; [20]", "value": "5820 and 6720 and 12700"}, {"measurement": "z-score", "setting": "[13]; [21]", "value": "-0.141 (inactive)"}, {"measurement": "z-score", "setting": "[13]; [22]", "value": -0.441}, {"measurement": "remaining NAD", "setting": "[14]", "value": "10 nM (inactive)"}]}
{"smiles": "CC(C)(Oc1ccc(C2CC2(Cl)Cl)cc1)C(=O)O", "note": "(stereo not drawn)", "values": [{"measurement": "survival", "setting": "[1]", "value": "3.17 (inactive)"}, {"measurement": "parasite load remaining", "setting": "[2]", "value": "67% (inactive)"}, {"measurement": "viability", "setting": "[2]", "value": 69.5, "unit": "%"}, {"measurement": "nuclear beta-catenin stimulation", "setting": "[3]; at 10 µM", "value": "-1.2% (inactive)"}, {"measurement": "nuclear beta-catenin stimulation", "setting": "[3]; stimulation, at 2 µM", "value": -1, "unit": "%"}, {"measurement": "insulin secretion stimulation", "setting": "[4]", "value": "-1.6% (inactive)"}, {"measurement": "viability decrease", "setting": "[5]", "value": "0.1% (inactive)"}, {"measurement": "tube area decrease", "setting": "[6]", "value": "-3% (inactive)"}, {"measurement": "GLP1 secretion stimulation", "setting": "[7]", "value": "1.4% (active)"}, {"measurement": "inhibition of viability", "setting": "[8]", "value": "-3.5% (inactive)"}, {"measurement": "viability decrease (inhibition)", "setting": "[9]", "value": "-7.2% (inactive)"}, {"measurement": "viability decrease (inhibition)", "setting": "[10]", "value": "-11.1% (inactive)"}, {"measurement": "red/green cell ratio (normalised)", "setting": "[11]", "value": "1.11 (inactive)"}, {"measurement": "normalised cell number", "setting": "[11]; [15]", "value": 1.15}, {"measurement": "normalised cell number", "setting": "[11]; [16]", "value": 1.28}, {"measurement": "fold change", "setting": "[12]; [17]", "value": "1.01 (inactive) and 0.95 (inactive) and 0.923 (inactive)"}, {"measurement": "fold change", "setting": "[12]; [18]", "value": "2.14 and 0.705 and 0.604"}, {"measurement": "cell count", "setting": "[12]; [19]", "value": "9720 and 9780 and 8880"}, {"measurement": "cell count", "setting": "[12]; [20]", "value": "9650 and 10300 and 9610"}, {"measurement": "z-score", "setting": "[13]; [21]", "value": "-0.289 (inactive) and 0.864 (inactive)"}, {"measurement": "z-score", "setting": "[13]; [22]", "value": "-0.625 and 0.179"}, {"measurement": "remaining NAD", "setting": "[14]", "value": "10 nM (inactive)"}]}
{"smiles": "Clc1ccc(Cn2c(CN3CCCC3)nc3ccccc32)cc1", "values": [{"measurement": "survival", "setting": "[1]", "value": "21.8 (inactive)"}, {"measurement": "parasite load remaining", "setting": "[2]", "value": "30.7% (inactive) and 102% (inactive)"}, {"measurement": "viability", "setting": "[2]", "value": "47.8% and 90.5%"}, {"measurement": "nuclear beta-catenin stimulation", "setting": "[3]; at 10 µM", "value": "3.1% (inactive)"}, {"measurement": "nuclear beta-catenin stimulation", "setting": "[3]; stimulation, at 2 µM", "value": 3, "unit": "%"}, {"measurement": "insulin secretion stimulation", "setting": "[4]", "value": "4.9% (inactive)"}, {"measurement": "viability decrease", "setting": "[5]", "value": "-123% (inactive)"}, {"measurement": "tube area decrease", "setting": "[6]", "value": "14.2% (inactive)"}, {"measurement": "GLP1 secretion stimulation", "setting": "[7]", "value": "6.1% (inactive)"}, {"measurement": "inhibition of viability", "setting": "[8]", "value": "34% (inactive)"}, {"measurement": "viability decrease (inhibition)", "setting": "[9]", "value": "61.5% (active)"}, {"measurement": "viability decrease (inhibition)", "setting": "[10]", "value": "19.7% (inactive)"}, {"measurement": "red/green cell ratio (normalised)", "setting": "[11]", "value": "0.77 (inactive)"}, {"measurement": "normalised cell number", "setting": "[11]; [15]", "value": 1.28}, {"measurement": "normalised cell number", "setting": "[11]; [16]", "value": 0.98}, {"measurement": "fold change", "setting": "[12]; [17]", "value": "1.11 (inactive) and 0.92 (inactive)"}, {"measurement": "fold change", "setting": "[12]; [18]", "value": "2.1 and 1.3"}, {"measurement": "cell count", "setting": "[12]; [19]", "value": "5510 and 8130"}, {"measurement": "cell count", "setting": "[12]; [20]", "value": "4960 and 8840"}, {"measurement": "z-score", "setting": "[13]; [21]", "value": "0.821 (inactive)"}, {"measurement": "z-score", "setting": "[13]; [22]", "value": 0.481}, {"measurement": "remaining NAD", "setting": "[14]", "value": "10 nM (inactive)"}]}
{"smiles": "CC(=O)Oc1cc(C(C)C)c(OCCN(C)C)cc1C", "values": [{"measurement": "survival", "setting": "[1]", "value": "24.8 (inactive)"}, {"measurement": "parasite load remaining", "setting": "[2]", "value": "26.2% (inactive) and 99.2% (inactive)"}, {"measurement": "viability", "setting": "[2]", "value": "48.6% and 93%"}, {"measurement": "nuclear beta-catenin stimulation", "setting": "[3]; at 10 µM", "value": "-2.5% (inactive)"}, {"measurement": "nuclear beta-catenin stimulation", "setting": "[3]; stimulation, at 2 µM", "value": -1, "unit": "%"}, {"measurement": "insulin secretion stimulation", "setting": "[4]", "value": "5.5% (inactive)"}, {"measurement": "viability decrease", "setting": "[5]", "value": "19.7% (inactive)"}, {"measurement": "tube area decrease", "setting": "[6]", "value": "-2.1% (inactive)"}, {"measurement": "GLP1 secretion stimulation", "setting": "[7]", "value": "2.8% (inactive)"}, {"measurement": "inhibition of viability", "setting": "[8]", "value": "2.17% (inactive)"}, {"measurement": "viability decrease (inhibition)", "setting": "[9]", "value": "20.7% (inactive)"}, {"measurement": "viability decrease (inhibition)", "setting": "[10]", "value": "-14.3% (inactive)"}, {"measurement": "red/green cell ratio (normalised)", "setting": "[11]", "value": "1.11 (inactive)"}, {"measurement": "normalised cell number", "setting": "[11]; [15]", "value": 0.81}, {"measurement": "normalised cell number", "setting": "[11]; [16]", "value": 0.9}, {"measurement": "fold change", "setting": "[12]; [17]", "value": "1.09 (inactive) and 0.875 (inactive)"}, {"measurement": "fold change", "setting": "[12]; [18]", "value": "0.909 and 1.24"}, {"measurement": "cell count", "setting": "[12]; [19]", "value": "11300 and 8650"}, {"measurement": "cell count", "setting": "[12]; [20]", "value": "10400 and 9890"}, {"measurement": "z-score", "setting": "[13]; [21]", "value": "0.238 (inactive)"}, {"measurement": "z-score", "setting": "[13]; [22]", "value": -0.428}, {"measurement": "remaining NAD", "setting": "[14]", "value": "10 nM (inactive)"}]}
